The supplement of paper PMC3414501
Structures can show the parent of a compound that is named as a salt.

These molecules were tested on S. cerevisiae BY4741 (wild-type), vegetative growth in YPD (assay: growth sensitivity score (doubling time z-score vs DMSO controls); higher = slower growth, strongly negative scores also mark growth inhibition (complete suppression), active = hit call of the paper).
Summary of the method: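 Optical density of Saccharomyces cerevisiae cultures in microtiter plates was followed every 15 min for 24 hours after seeding at an OD600 of 0.065. Eight solvent-only wells were run per experiment. Growth sensitivity scores were found by subtracting the solvent-only mean from the compound mean and dividing by the solvent-only standard deviation.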

Row | Compound | growth sensitivity score
1 | Cc1nc2n(c(=O)c1CCN1CCC(c3noc4cc(F)ccc34)CC1)CCCC2 [Risperidone] (stock concentration (mM, diluted 1:100): 10) | -0.68 (inactive)
2 | C[C@H]1O[C@H](O[C@H]2[C@H](O)[C@@H](O)[C@@H](O[C@H]3[C@H](O)[C@@H](O)C(O)O[C@@H]3CO)O[C@@H]2CO)[C@H](O)[C@@H](O)[C@@H]1N[C@H]1C=C(CO)[C@@H](O)[C@H](O)[C@H]1O (stereo not given in full) [Acarbose] (stock concentration (mM, diluted 1:100): 10) | -1.13 (inactive)
3 | NC(=O)c1cccnc1 [Nicotinamide] (stock concentration (mM, diluted 1:100): 10) | -0.49 (inactive)
4 | CC(COc1ccccc1Cc1ccccc1)N1CCCCC1 (stereo not given) [Benproperine phosphate] (stock concentration (mM, diluted 1:100): 10) | 6.41 (active)
5 | Oc1ccc(C2CNCCc3c2cc(O)c(O)c3Cl)cc1 (stereo not given) [Fenoldopam mesylate] (stock concentration (mM, diluted 1:100): 7.7) | -0.74 (inactive)
6 | O=C(c1ccc(F)cc1)C1CCN(CCn2c(=S)[nH]c3ccccc3c2=O)CC1 [Altanserin] (stock concentration (mM, diluted 1:100): 10) | -0.21 (inactive)
7 | C[C@]12CCC(=O)C=C1CC[C@@H]1[C@@H]2C(=O)C[C@@]2(C)[C@H]1CC[C@]2(O)C(=O)CO [Cortisone] (stock concentration (mM, diluted 1:100): 10) | -0.57 (inactive)
8 | COc1cc(N)c(Cl)cc1C(=O)NC1CCN(CCCOc2ccc(F)cc2)CC1OC (stereo not given) [Cisapride] (stock concentration (mM, diluted 1:100): 10.5) | 1.35 (inactive)
9 | CCOC(=O)C1=C(C)NC(C)=C(C(=O)OCC)C1c1ccccc1/C=C/C(=O)OC(C)(C)C [Lacidipine] (stock concentration (mM, diluted 1:100): 10) | -1.71 (inactive)
10 | COc1ccc(CC2c3cc(OC)c(OC)cc3CC[N+]2(C)CCC(=O)OCCCCCOC(=O)CC[N+]2(C)CCc3cc(OC)c(OC)cc3C2Cc2ccc(OC)c(OC)c2)cc1OC (stereo not given) [Atracurium besylate] (stock concentration (mM, diluted 1:100): 10) | -0.31 (inactive)
11 | C#C[C@]1(O)CC[C@H]2[C@@H]3[C@H](C)CC4=C(CCC(=O)C4)[C@H]3CC[C@@]21C [Tibolone] (stock concentration (mM, diluted 1:100): 10) | 0.52 (inactive)
12 | CC1CCN(CCCC(=O)c2ccc(F)cc2)CC1 [Metylperon] (stock concentration (mM, diluted 1:100): 10) | 1.93 (inactive)
13 | CN1CCN(c2c(F)cc3c(=O)c(C(=O)O)cn4c3c2SCC4)CC1 [Rufloxacin hydrochloride] (stock concentration (mM, diluted 1:100): 10) | -0.18 (inactive)
14 | CCOC(=O)OC(C)OC1=C(C(=O)Nc2ccccn2)N(C)S(=O)(=O)c2ccccc21 (stereo not given) [Ampiroxicam] (stock concentration (mM, diluted 1:100): 10) | -0.19 (inactive)
15 | O=C(O)Cc1ccccc1Nc1c(Cl)cccc1Cl [Diclofenac] (stock concentration (mM, diluted 1:100): 10) | 1.48 (inactive)
16 | CC(=O)Oc1ccccc1C(=O)Nc1ncc([N+](=O)[O-])s1 [Nitazoxanide] (stock concentration (mM, diluted 1:100): 10) | 1.77 (inactive)
17 | O=C1c2c(O)cc(O)cc2OC(c2ccc(O)c(O)c2)C1O (stereo not given) [Taxifolin] (stock concentration (mM, diluted 1:100): 10.1) | -1.02 (inactive)
18 | CSc1nc2cc(Cl)c(Oc3cccc(Cl)c3Cl)cc2[nH]1 [Triclabendazole] (stock concentration (mM, diluted 1:100): 10) | 168 (active)
19 | CS(=O)(=O)c1ccc(C2=C(c3ccccc3)C(=O)OC2)cc1 [Rofecoxib] (stock concentration (mM, diluted 1:100): 10) | 0.04 (inactive)
20 | CN1CCN(C2=Nc3cc(F)ccc3Cc3ccccc32)CC1 [Fluperlapine] (stock concentration (mM, diluted 1:100): 10) | 0.57 (inactive)
